Bioassay records from PubChem BioAssay.
A selection: hits, their analogues and other compounds. The true share with any hit is near 2.9%.
S1P4 antag: blocks the human S1P4 receptor; O95977; S1P4-expressing cells, antagonist mode, reporter read-out; inhibition, % at 4.98 µM; 220,000 compounds, 0.26% hits; in the data active = inhibition above about 29%;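 note: 0% = wells stimulated with agonist and 100% = vehicle wells without agonist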
Target sequence (O95977 whole entry, looked up): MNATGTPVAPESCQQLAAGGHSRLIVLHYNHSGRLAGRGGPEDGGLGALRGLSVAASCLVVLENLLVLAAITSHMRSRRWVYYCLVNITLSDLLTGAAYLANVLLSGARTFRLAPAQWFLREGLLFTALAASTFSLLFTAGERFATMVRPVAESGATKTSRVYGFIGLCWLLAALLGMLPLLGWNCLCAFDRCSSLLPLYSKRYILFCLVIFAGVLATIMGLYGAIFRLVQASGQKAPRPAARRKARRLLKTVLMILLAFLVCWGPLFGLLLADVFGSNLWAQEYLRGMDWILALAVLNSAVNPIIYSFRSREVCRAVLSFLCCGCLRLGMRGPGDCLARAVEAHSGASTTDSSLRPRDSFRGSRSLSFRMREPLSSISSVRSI
Hsp70 act: Hsp70 transcriptional activation, primary screen; HeLa Hsp70 promoter luciferase reporter, luminescence; scaled: vehicle 0, proteasome-inhibitor control 100%; activation, % at 10 µM; 200,000 compounds, 0.04% hits; AID 1203;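 active = activation above the mean across all tested compounds plus 3 SD, cutoff set per campaign, cut at about 5.5% in these data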;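 note: 100% = MG132 at 30 µM as the positive control and 0% = DMSO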
HSF1 activator: increases HSF-1 driven luciferase reporter signal | NIH3T3-HGL HSF-1 luciferase reporter, MG132, 8 h; 100% = twice DMSO control signal | activation, % at 9 µM | 300,000 compounds, 1.7% hits | AID 504408;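 active = mean replicate activation of at least 50% with a set share of replicates each reaching 50%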;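 note: 0% = median of the neutral control wells and 100% = twice that signal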
S1P4 agonist: human S1P4 receptor agonism | O95977 | S1P4-expressing cell line, agonist reporter assay | activation, % at 4.98 µM | 220,000 compounds, 0.35% hits; in the data active = activation above about 11%;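 note: 0% = DMSO vehicle and 100% = reference agonist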
S1P3 antagonist: S1P3 (human) receptor antagonism; Q99500; CHO S1P3 NFAT-BLA reporter, FRET fluorescence, antagonist mode; inhibition, % at 4.98 µM; 170,000 compounds, 0.27% hits; AID 485;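 active = inhibition above the plate cutoff, the mean inhibition of test wells on that plate plus 3 SD, cut at about 28% in these data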;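 note: cells challenged with S1P at its EC80 of 0.8 µM; blue over green emission ratio from cleaved BLA substrate after 4 h stimulation; 0% = S1P-stimulated wells and 100% = unstimulated DMSO-only wells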
HSF1 inhib: HSF1 inhibition; NIH3T3-HGL HSE-luciferase, MG132-induced, luminescence 8 h; hits give low values; activity change, negative = inhibition, % at 7.5 µM (by protocol); 300,000 compounds, 0.77% hits; AID 2098;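 active = more than half of replicate wells show activity change below -50%, luminescence cut by over half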;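 note: luciferase reports HSF-1 transcriptional activity via heat shock element; 0% = median of DMSO wells and -100% = zero luminescence signal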
Starred values were filed as active, the others as inactive; u = inconclusive; x = not tested or not shown.

SMILES	S1P4 antag	Hsp70 act	HSF1 activator	S1P4 agonist	S1P3 antagonist	HSF1 inhib
Clc1ccc(-c2csc(N3CCOCC3)n2)cc1	-18	0	53*	0	-6	24
COc1cccc(CN2CCN(Cc3cccn3-c3cccnc3)CC2CCO)c1 (stereo unspecified)	-12	0	56*	0	3	16
CCOC(=O)c1c(CSc2ccccc2)n(C)c2ccc(O)c(CN3CCOCC3)c12	-16	0	70*	2	-23	70
Cc1cc(C)c(C#N)c(SCC(=O)NC(C)(C)C)n1	-23	0	-74	0	x	-65*
COc1ccc(OC)c(NC(=O)CSc2nccn2Cc2ccco2)c1	x	x	-2	x	x	1
CCC(C)c1ccccc1NC(=O)c1cc(C)no1 (stereo unspecified)	x	x	59*	x	x	16
Cc1ccc(Cn2cc(S(=O)(=O)c3ccc(C(C)C)cc3)c(=O)c3cc4c(cc32)OCO4)cc1	-21	0	64*	2	-7	45
Cc1ccc(OCc2ccc(Br)cc2)c([N+](=O)[O-])n1	-6	1	77*	1	4	29
CCOC(=O)c1c(-c2ccc(C)cc2)csc1NC(=O)c1cccc(N2C(=O)CCC2=O)c1	-20	0	-4	2	10	-8
Cc1ccc(Cl)cc1NC(=O)c1cc(S(=O)(=O)N2CCOCC2)cn1C	x	x	5	x	x	0
Cc1cccnc1NC(=S)NC(=O)/C=C/c1ccco1	-7	0	u	2	x	34
CCN1CCN(CCCNc2ncnc3nc[nH]c23)CC1	-1	0	-89	1	10	-87*
Cc1onc(-c2ccccc2)c1C(=O)N1CCN(c2ncccc2C(F)(F)F)CC1	x	x	-6	x	x	2
O=C(Nc1cccc(Cl)c1)N1CCOCC1	x	x	-65	x	x	-55*
O=C(CNC(=O)c1sc2ccccc2c1Cl)NCc1ccccc1	x	x	0	x	x	-5
COc1cccc(CNc2cccc3cccnc23)c1O	1	0	76*	-2	x	37
Cc1ccc(N(CC(=O)NC2CCCCC2)C(=O)CCCC(=O)Nc2ccccn2)cc1	x	x	22	x	x	9
O=C(/C=C/Nc1ccc(F)c(F)c1)c1ccc(Br)cc1	-20	0	u	1	-14	30
CC1CC(C)CN(S(=O)(=O)c2cc3c(cc2Cl)NC(=O)CO3)C1 (stereo unspecified)	x	x	7	x	x	6
COc1ccc(C/C(=N\O)c2ccc(OC)cc2)cc1	1	0	53*	-1	x	35
O=C(O/N=C(\c1ccccc1)c1ccccn1)c1ccc(Cl)c(Cl)c1	10	0	62*	-2	x	15
COc1cccc(CN(C(=O)/C=C/c2ccco2)C2CCS(=O)(=O)C2)c1 (stereo unspecified)	x	x	16	x	x	5
COc1cccc2c1C(CO)N1C(C#N)C3CC(C(=O)O)C(C1C2)N3C (stereo unspecified)	94*	x	x	0	27	x
Clc1ccc(-c2csc(Nc3ccccc3)[n+]2Cc2ccco2)c(Cl)c1	0	0	92*	0	-1	113
O=c1[nH]c(N/N=C/c2cc3c(cc2[N+](=O)[O-])OCO3)nc2ccccc12	23	x	9	1	12	5
SMILES	S1P4 antag	Hsp70 act	HSF1 activator	S1P4 agonist	S1P3 antagonist	HSF1 inhib
CCn1cc(C(=O)NCc2ccc(OC)cc2)c(=O)c2ccc(C)nc21	x	x	-13	x	x	1
O=C(Oc1ccccc1)c1cccnc1Oc1ccccc1	10	x	-1	0	5	0
O=C(Nc1nccs1)c1ccc(-c2ccccc2[N+](=O)[O-])o1	x	x	34	x	x	40
CCCOc1ccc2cc(C(=O)NCc3ccccc3)c(=O)oc2c1	x	x	-68	x	x	-61*
CCc1ccc(OCCOCC(O)CNC2CCCC2)cc1 (stereo unspecified)	-4	0	x	3	5	x
S=C(NCC1CCCO1)N1CCN(Cc2ccccc2)CC1 (stereo unspecified)	-12	0	0	1	-3	-3
O=C(CSC1=NCCN1)Nc1cccc(C(F)(F)F)c1	-1	0	67*	-1	-7	28
Nc1nc(NC(=O)C(Cl)(Cl)Cl)nn1-c1ccccc1	-8	0	-82	4	-8	-77*
Cc1ccc(C(=O)Nc2c(C)cc(-c3ccccc3)oc2=O)cc1	-6	0	2	-2	-9	-2
CCOC(=O)C1=C(N)OC2=C(C(=O)CC(C)(C)C2)C1c1ccccc1OCC#N (stereo unspecified)	-9	0	-64	-1	-14	-57*
CC(C)OC(=O)Cc1nc2sc(-c3ccccc3)cc2c(=O)[nH]1	x	x	52*	x	x	28
CCS(=O)(=O)c1ncc(Cl)c(C(=O)Nc2ccc(C)cc2)n1	x	x	-98	x	x	-98*
N#CC1=C(N)NC(=S)C(C(N)=O)C1c1ccc([N+](=O)[O-])cc1 (stereo unspecified)	-15	0	-2	3	-31	-2
COc1ccc(NC(=O)C(OC)c2ccccc2)cc1Cl (stereo unspecified)	-5	0	8	-2	16	1
CN(C)/C(=N\S(=O)(=O)c1ccc(Cl)cc1)c1ccc(F)cc1	x	x	-4	x	x	0
C=CCSc1n[nH]c(-c2ccc(OCCCC)cc2)n1	-4	0	66*	0	21	35
C/C(=N\OCC(=O)OCC(=O)NCc1ccccc1)c1ccc2c(c1)OCO2	x	x	-36	x	x	-20
Cc1ccc(Cc2c(C)nc3nc(SCC(=O)NCCCN4CCCCCC4)nn3c2C)cc1	x	x	-1	x	x	0
CCOC(=O)N1CCC2(CC1)C(C#N)=C(N)Oc1n[nH]c(C)c12	-4	0	-2	-3	x	8
CN=c1scc(-c2ccccc2F)n1/N=C/c1ccc[nH]1	-9	0	-90	-1	-3	-87*
O=C(N/C(=C/C=C\c1ccccc1)C(=O)N1CCOCC1)c1ccc(Br)cc1	-13	0	23	-1	-7	3
COC(=O)c1ccc2nc(NC(=O)C(C)(C)C)sc2c1	7	-1	-66	-4	-3	-55*
CCn1cc(S(=O)(=O)NC2CCCCC2)cn1	x	x	-11	x	x	-2
COc1ccc(/C=C/C(=O)Nc2ccccc2C(=O)NCC(c2ccc(OC)cc2)N(C)C)cc1 (stereo unspecified)	x	x	-60	x	x	-59*
Cc1ccc(N(CC(O)Cn2nc(C)cc2C)S(=O)(=O)c2ccc3ccccc3c2)cc1 (stereo unspecified)	-5	0	8	0	-3	5
O=C(NC1CCCCCC1)C1CCN(S(=O)(=O)c2ccccc2)CC1	-4	0	55*	-1	-32	8
N/C(=N\OC(=O)C1CCCCC1)c1ccc(Br)cc1	x	x	57*	x	x	17
